Columns and labels:
[1] = target: T1, Serine/threonine-protein kinase BRSK1 (Homo sapiens) (UniProt Q8TDC3); details: at 1 µM
T1 sequence (whole entry): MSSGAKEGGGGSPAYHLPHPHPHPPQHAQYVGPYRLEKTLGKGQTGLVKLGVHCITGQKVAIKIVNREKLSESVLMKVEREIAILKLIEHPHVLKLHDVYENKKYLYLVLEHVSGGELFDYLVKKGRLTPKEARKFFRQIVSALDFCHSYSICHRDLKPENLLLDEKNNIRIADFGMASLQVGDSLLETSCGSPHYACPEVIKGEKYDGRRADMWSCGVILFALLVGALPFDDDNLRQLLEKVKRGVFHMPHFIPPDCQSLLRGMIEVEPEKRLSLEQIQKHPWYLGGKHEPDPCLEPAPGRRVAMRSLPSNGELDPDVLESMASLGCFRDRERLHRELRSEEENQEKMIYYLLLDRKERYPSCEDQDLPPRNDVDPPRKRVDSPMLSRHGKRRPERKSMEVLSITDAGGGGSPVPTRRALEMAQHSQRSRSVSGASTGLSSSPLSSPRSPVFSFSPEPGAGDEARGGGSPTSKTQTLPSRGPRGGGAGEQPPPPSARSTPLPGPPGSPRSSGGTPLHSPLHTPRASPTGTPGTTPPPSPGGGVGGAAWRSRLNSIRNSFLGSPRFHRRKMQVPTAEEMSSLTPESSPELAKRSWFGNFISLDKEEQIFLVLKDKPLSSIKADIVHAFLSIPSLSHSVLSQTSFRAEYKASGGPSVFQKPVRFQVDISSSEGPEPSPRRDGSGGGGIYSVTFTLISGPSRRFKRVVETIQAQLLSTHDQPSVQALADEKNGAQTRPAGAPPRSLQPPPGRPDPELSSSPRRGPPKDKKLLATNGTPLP

[2] = target: T1, Serine/threonine-protein kinase BRSK1 (Homo sapiens); details: at 10 µM
[3] = target: T2, Serine/threonine-protein kinase BRSK2 (Homo sapiens) (UniProt Q8IWQ3); details: at 1 µM
T2 sequence (whole entry): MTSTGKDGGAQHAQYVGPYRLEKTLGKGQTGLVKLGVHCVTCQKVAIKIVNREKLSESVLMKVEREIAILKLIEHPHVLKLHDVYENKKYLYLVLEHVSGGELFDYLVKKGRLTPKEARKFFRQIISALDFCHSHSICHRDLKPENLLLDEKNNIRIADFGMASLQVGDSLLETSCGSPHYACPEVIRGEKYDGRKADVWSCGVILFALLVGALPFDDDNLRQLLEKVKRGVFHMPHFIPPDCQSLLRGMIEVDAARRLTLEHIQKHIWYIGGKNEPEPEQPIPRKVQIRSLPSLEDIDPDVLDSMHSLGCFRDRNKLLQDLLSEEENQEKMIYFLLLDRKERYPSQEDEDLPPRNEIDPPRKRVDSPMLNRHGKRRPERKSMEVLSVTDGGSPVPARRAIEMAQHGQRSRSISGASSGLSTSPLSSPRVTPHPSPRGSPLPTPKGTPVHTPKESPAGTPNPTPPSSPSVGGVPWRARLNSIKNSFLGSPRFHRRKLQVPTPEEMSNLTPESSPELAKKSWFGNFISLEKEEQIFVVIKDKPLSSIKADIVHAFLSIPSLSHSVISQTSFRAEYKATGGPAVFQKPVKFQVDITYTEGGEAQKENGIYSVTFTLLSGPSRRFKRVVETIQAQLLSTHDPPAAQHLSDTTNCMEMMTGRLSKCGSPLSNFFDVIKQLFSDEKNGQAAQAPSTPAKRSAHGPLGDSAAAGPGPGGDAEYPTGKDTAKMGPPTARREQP

[4] = target: T2, Serine/threonine-protein kinase BRSK2 (Homo sapiens); details: at 10 µM
[5] = target: T3, Cyclin-dependent kinase 1/cyclin B1 (Homo sapiens) (UniProt P06493+P14635); details: at 1 µM
T3 sequence (P06493 whole entry, looked up): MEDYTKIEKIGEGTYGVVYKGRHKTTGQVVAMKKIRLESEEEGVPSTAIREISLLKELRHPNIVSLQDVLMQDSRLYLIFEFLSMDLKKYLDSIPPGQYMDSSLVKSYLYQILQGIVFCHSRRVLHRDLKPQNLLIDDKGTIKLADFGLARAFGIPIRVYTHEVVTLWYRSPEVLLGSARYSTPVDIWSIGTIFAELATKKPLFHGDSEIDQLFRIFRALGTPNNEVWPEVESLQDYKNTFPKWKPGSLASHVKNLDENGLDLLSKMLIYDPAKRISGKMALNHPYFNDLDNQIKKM
T3 sequence (P14635 whole entry, looked up): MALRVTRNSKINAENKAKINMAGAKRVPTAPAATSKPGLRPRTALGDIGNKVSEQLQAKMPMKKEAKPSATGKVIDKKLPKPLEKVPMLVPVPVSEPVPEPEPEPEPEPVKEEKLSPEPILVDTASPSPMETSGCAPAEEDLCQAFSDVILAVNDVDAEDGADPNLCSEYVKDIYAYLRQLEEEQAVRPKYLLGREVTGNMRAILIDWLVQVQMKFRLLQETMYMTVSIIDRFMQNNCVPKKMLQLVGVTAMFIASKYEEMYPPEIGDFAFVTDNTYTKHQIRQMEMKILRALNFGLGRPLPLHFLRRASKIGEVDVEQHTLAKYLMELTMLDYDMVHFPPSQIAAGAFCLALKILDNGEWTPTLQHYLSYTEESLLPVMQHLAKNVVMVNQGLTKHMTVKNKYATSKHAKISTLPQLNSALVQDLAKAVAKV

[6] = target: T3, Cyclin-dependent kinase 1/cyclin B1 (Homo sapiens); details: at 10 µM
[7] = target: T4, Cyclin-dependent kinase 2/cyclin A (Homo sapiens) (UniProt P24941+P20248+P78396); details: at 1 µM
[8] = target: T4, Cyclin-dependent kinase 2/cyclin A (Homo sapiens); details: at 10 µM
[9] = target: T5, Cyclin-dependent kinase 2/cyclin E (Homo sapiens) (UniProt P24864+P24941+O96020); details: at 1 µM
[10] = target: T5, Cyclin-dependent kinase 2/cyclin E (Homo sapiens); details: at 10 µM
[11] = target: T6, CDK3/cyclin E (Homo sapiens) (UniProt P24864+O96020+Q00526); details: at 1 µM
T6 sequence (O96020 whole entry, looked up): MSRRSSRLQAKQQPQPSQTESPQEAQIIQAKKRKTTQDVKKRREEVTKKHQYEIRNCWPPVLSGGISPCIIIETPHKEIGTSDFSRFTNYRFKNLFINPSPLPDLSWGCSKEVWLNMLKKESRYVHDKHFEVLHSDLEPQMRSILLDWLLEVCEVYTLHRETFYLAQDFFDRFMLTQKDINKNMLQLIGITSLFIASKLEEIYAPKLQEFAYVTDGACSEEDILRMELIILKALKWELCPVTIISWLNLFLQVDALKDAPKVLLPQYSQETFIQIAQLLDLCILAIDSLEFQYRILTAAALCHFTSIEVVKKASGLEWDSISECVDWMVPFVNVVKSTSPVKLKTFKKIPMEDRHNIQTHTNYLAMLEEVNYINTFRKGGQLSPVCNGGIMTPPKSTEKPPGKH
T6 sequence (P24864 whole entry, looked up): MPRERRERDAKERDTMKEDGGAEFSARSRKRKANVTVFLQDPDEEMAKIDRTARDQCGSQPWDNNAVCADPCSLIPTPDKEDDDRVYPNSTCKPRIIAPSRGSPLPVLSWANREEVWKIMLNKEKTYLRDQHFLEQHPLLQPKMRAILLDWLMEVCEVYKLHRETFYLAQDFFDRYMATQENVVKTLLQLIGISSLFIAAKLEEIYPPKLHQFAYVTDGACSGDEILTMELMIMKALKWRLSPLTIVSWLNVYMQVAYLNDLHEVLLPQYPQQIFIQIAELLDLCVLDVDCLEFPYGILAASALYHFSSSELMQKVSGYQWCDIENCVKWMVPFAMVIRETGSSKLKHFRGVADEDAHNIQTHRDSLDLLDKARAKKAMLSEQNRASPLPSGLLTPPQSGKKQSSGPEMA
T6 sequence (Q00526 whole entry, looked up): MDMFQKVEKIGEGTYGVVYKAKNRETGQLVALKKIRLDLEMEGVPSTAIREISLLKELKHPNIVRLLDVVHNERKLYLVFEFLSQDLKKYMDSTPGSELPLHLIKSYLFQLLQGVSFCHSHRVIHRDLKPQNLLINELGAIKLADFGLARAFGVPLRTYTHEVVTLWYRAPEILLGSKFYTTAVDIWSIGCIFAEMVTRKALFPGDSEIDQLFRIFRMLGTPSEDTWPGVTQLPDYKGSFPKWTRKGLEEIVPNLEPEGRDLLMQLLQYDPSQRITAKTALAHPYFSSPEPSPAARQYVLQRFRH

[12] = target: T6, CDK3/cyclin E (Homo sapiens); details: at 10 µM
[13] = target: T7, Cyclin-dependent kinase 5/CDK5 activator 1 (Homo sapiens) (UniProt Q00535+Q15078); details: at 1 µM
T7 sequence (Q00535 whole entry): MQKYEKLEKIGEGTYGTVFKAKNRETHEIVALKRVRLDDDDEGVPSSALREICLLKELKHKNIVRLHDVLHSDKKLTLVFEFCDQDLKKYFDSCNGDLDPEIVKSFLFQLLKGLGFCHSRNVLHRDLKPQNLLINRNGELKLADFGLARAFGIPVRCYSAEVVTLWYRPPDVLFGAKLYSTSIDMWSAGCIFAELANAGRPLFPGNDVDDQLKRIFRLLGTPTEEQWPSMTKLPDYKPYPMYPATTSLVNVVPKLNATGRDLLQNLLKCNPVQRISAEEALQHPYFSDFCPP
T7 sequence (Q15078 99-307 partner limits assumed): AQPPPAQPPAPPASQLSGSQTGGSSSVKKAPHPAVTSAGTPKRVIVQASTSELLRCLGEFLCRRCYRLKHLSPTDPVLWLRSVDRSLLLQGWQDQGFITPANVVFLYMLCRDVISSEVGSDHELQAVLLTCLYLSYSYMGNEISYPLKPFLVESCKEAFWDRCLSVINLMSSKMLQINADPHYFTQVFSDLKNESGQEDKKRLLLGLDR

[14] = target: T7, Cyclin-dependent kinase 5/CDK5 activator 1 (Homo sapiens); details: at 10 µM
[15] = target: T7, Cyclin-dependent kinase 5/CDK5 activator 1 (Homo sapiens); details: at 1 µM; remark: listed apart in the source
[16] = target: T7, Cyclin-dependent kinase 5/CDK5 activator 1 (Homo sapiens); details: at 10 µM; remark: listed apart in the source
[17] = target: T8, CDK6/cyclin D3 (Homo sapiens) (UniProt P30281+Q00534); details: at 1 µM
[18] = target: T8, CDK6/cyclin D3 (Homo sapiens); details: at 10 µM
[19] = target: T9, Cyclin-dependent kinase 7/ cyclin H (Homo sapiens) (UniProt P51946+P50613); details: at 1 µM
[20] = target: T9, Cyclin-dependent kinase 7/ cyclin H (Homo sapiens); details: at 10 µM

SMILES	residual activity [1] [%]	residual activity [2] [%]	residual activity [3] [%]	residual activity [4] [%]	residual activity [5] [%]	residual activity [6] [%]	residual activity [7] [%]	residual activity [8] [%]	residual activity [9] [%]	residual activity [10] [%]	residual activity [11] [%]	residual activity [12] [%]	residual activity [13] [%]	residual activity [14] [%]	residual activity [15] [%]	residual activity [16] [%]	residual activity [17] [%]	residual activity [18] [%]	residual activity [19] [%]	residual activity [20] [%]
COc1cccc(-c2cc(=O)c3ccccc3o2)c1N	101	103	123	98	99	99	93	10	96	85	90	84	102	99	112	89	102	100	103	89
CC[n+]1c(/C=C/N(C)c2ccccc2)n(-c2ccccc2)c2ccc(-c3nc4ccccc4s3)cc21	59	68	111	129	111	91	146	85	101	89	108	90	115	92	101	95	105	104	97	100
CCN(CC)CCCCN1c2ccccc2Oc2ccc(Cl)cc21	88	105	131	126	119	96	132	102	116	106	117	94	99	102	100	105	108	103	89	105
CCC(=O)Nc1ccc2ncnc(Nc3cccc(Br)c3)c2c1	55	17	97	63	114	107	135	101	106	104	101	78	102	113	79	101	84	81	86	95
O=C1Nc2cc(Br)ccc2/C1=C1/Nc2ccccc2/C1=N\O	33	12	4	6	54	12	37	38	3	7	0	1	6	10	2	9	40	5	34	13
O=Nc1c(-c2c(O)[nH]c3ccccc23)[nH]c2ccccc12	13	12	10	5	35	19	19	5	6	-1	5	0	3	2	5	1	16	5	42	16
NC(=O)c1ccc2[nH]c(-c3ccc(Oc4ccc(Cl)cc4)cc3)nc2c1	83	81	116	88	93	56	82	83	91	87	87	80	68	31	83	55	93	82	99	98
Oc1n[nH]c2nnc(-c3c(-c4ccccc4)nn4ccccc34)cc12	88	76	112	83	109	105	89	86	89	93	84	87	96	103	105	82	89	83	89	86
COc1cc2ncnc(Nc3ccc(O)c(Br)c3)c2cc1OC	17	22	91	34	100	68	–	42	102	88	84	71	84	51	98	67	87	86	81	78
O=C1NC(=O)c2c1c1c3ccccc3[nH]c1c1[nH]c3cc(Br)ccc3c21	82	55	69	32	92	74	84	82	63	67	88	77	55	62	83	68	87	58	99	94
CC#CC(=O)Nc1cc2c(Nc3ccc(F)c(Cl)c3)ncnc2cn1	87	81	94	100	107	94	126	85	–	94	97	86	90	89	82	103	96	86	82	108
Cc1cccc(-c2[nH]c(C(C)(C)C)nc2-c2ccc3c(c2)OCO3)n1	97	106	–	–	–	–	133	103	–	98	90	89	83	88	92	97	104	106	100	95
COc1cc2ncc(-c3ccccc3)nc2cc1OC	96	86	80	67	–	–	129	–	–	–	96	91	–	–	–	93	–	–	95	91
N#CC(C#N)=C(N)/C(C#N)=C/c1ccc(O)cc1	–	–	–	–	–	–	124	88	–	–	94	89	–	83	–	117	98	87	96	90
c1ccc(-c2n[nH]cc2-c2ccnc3ccccc23)nc1	104	58	–	–	–	–	–	–	–	94	83	79	83	63	–	–	–	–	98	95
CO[C@@H]1[C@H](N(C)C(=O)c2ccccc2)C[C@H]2O[C@]1(C)n1c3ccccc3c3c4c(c5c6ccccc6n2c5c31)C(=O)NC4	3	3	4	3	82	80	80	39	70	60	76	67	57	40	76	54	87	81	–	90
Oc1ccc(Nc2nc(-c3ccc(Cl)cc3)cs2)cc1	81	90	125	126	111	84	101	78	100	93	108	80	102	90	120	98	112	101	106	89
CO[C@H]1C[C@@H]2CC[C@@H](C)[C@@](O)(O2)C(=O)C(=O)N2CCCC[C@H]2C(=O)O[C@H]([C@H](C)C[C@@H]2CC[C@@H](O)[C@H](OC)C2)CC(=O)[C@H](C)/C=C(\C)[C@@H](O)[C@@H](OC)C(=O)[C@H](C)C[C@H](C)/C=C/C=C/C=C/1C	70	68	97	139	120	108	129	113	105	96	90	86	90	92	78	100	88	89	88	94
COc1ccc(OC)c2c(=S)c3ccccc3[nH]c12	78	76	99	89	100	94	85	80	85	74	92	73	97	58	105	67	90	85	123	87
Cn1cc(/C=C2\C(=O)Nc3ccc(S(N)(=O)=O)cc32)c2ccccc21	23	3	36	19	34	39	68	46	67	52	69	34	42	17	33	34	93	56	13	4
Cc1ccc(S(=O)(=O)/C=C/C#N)cc1	83	99	113	77	106	102	124	91	91	105	93	96	102	101	100	80	95	93	101	90
N#CCCc1ccc2c(c1)-c1[nH]c3ccc([N+](=O)[O-])cc3c1CC(=O)N2	–	–	39	13	3	0	0	1	1	-2	2	0	-1	0	0	0	30	8	–	–
c1ccc2c(-c3ccncc3)c[nH]c2c1	52	59	106	61	–	–	–	83	–	–	90	73	91	74	86	75	85	82	83	94
c1ccc(-c2n[nH]c3c2oc2ccccc23)cc1	–	–	114	73	94	75	128	64	–	60	98	41	67	27	77	31	75	30	84	91
Oc1c2ccccc2c2c3c(cccc13)N=N2	38	29	64	9	52	35	59	36	8	3	26	14	–	–	–	–	76	31	75	24
CNc1cc2c(Nc3cccc(Br)c3)ncnc2cn1	34	8	–	26	111	99	123	94	105	107	88	83	98	110	79	89	94	81	87	74
O=C(O)c1ccc2c3c1cccc3c(=O)n1c3ccccc3nc21	84	46	104	41	62	15	82	41	99	81	108	94	85	43	–	57	114	86	100	91
N#Cc1cnc2cnc(NCc3cccnc3)cc2c1Nc1ccc(F)c(Cl)c1	–	–	100	94	9	8	91	91	–	–	21	11	–	–	22	11	123	97	71	46
C[C@@H](N)[C@H]1CC[C@H](C(=O)Nc2ccncc2)CC1	106	107	123	82	–	85	–	–	–	–	117	112	99	85	117	78	108	109	101	93
N#C/C(=C(\N)Sc1ccc(N)cc1)c1ccccc1C(F)(F)F	85	74	105	103	104	96	86	–	97	102	96	86	90	92	110	100	98	88	102	94

Source: ChEMBL document CHEMBL2218924, “A broad activity screen in support of a chemogenomic map for kinase signalling research and drug discovery” (Biochem J, 2013)
